# Test results published in PubChem BioAssay (NCI).
# About 83,000 compounds went through this panel and 20% of them were active in at least one assay; those are over-represented in the sample as a whole.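 Compound tested at a single concentration for 48 hours in 96-well plates; a percent growth value below 10 was scored as active.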 A number with no mark means an inactive call. Active and inactive are the calls of the source.
# Tested on: A549/ATCC NSCLC
# Experiment: NCI-60 one-dose screen, 48 h (100 = growth as untreated, 0 = no growth, -100 = all killed)
# Settings: 10 µM
# Protocol: Growth inhibition of the A549/ATCC human Non-Small Cell Lung tumor cell line is measured as a screen for anti-cancer activity. Cells are grown in 96 well plates and exposed to the test compound for 48 hours. Compounds are tested at a single concentration, which is 10^-5 M for most compounds. The reported endpoint is percent growth (GI% or GIPRCNT), where numbers from 0 - 100% represent growth inhibition, and numbers from -100% - 0 represent cell death. For example, a value of 40 represents 60% growth inhibition. A value of 0 means no net growth occurred over the course of the experiment. A value of -40 indicates 40% of cells at the beginning of the experiment died by the end of the experiment. A value of -100 means all cells are dead at the end of the experiment.
# NCI-60 Human Tumor Cell Lines Screen was performed using the standard one-dose NCI protocol, which is described in more detail at https://dtp.cancer.gov/discovery_development/nci-60/default.htm.
# Compounds with GIPRCNT values below 10 were considered active. Activity score was based on GIPRCNT using the following formula: […]
# Score is 0 for GIPRCNT values of 100 or above, 50 for GIPRCNT values of 0, and 100 for GIPRCNT values of -100.
row,SMILES,growth
1,Cc1cc(C)c(NC(=O)c2sc3nc4c(cc3c2N)C(=O)CCC4)c(C)c1,23%
2,COc1cc(/C=C2\CCCC3=C2N=C2SC=NN2C3c2cc(OC)c(OC)c(OC)c2)cc(OC)c1OC (stereo not given),13.1%
3,O=C(Nc1cccc(-n2cc(-c3ccncc3)c(-c3cc(O)cc(Cl)c3)n2)c1)c1cc(C(F)(F)F)cc(C(F)(F)F)c1,27.3%
4,CC(=O)CSC(C)=O,99.6%
5,COc1cc(-c2nc(-c3nnc(-c4ccccc4Cl)o3)c3ccccn23)cc(OC)c1OC,72%
6,COc1ccc([N+](=O)[O-])c(C(=O)O)c1,103%
7,COc1cc(Cl)cc(-c2nn(-c3cccc(NC(=O)c4ccc(Cl)c(Cl)c4)c3)cc2-c2ccncc2)c1,59.7%
8,COc1ccc(/C=C/C(=O)Nc2ccc(-c3nc4ccc(F)cc4s3)cc2)cc1,94%
9,Cc1ccc(NC(=O)CSc2nc3ccccc3c(=O)n2CCc2ccccc2)c(C(=O)O)c1,98%
10,Clc1ccc(Sc2nc(NC3CC3)nc(Sc3ccc(Cl)cc3)n2)cc1,80.9%
11,O=C(Nc1ccncc1)C(=O)c1cn(S(=O)(=O)c2cc(Cl)cc(Cl)c2)c2ccccc12,85.3%
12,COc1ccc2c(c1)N(CCO)C1=C(C(=O)OC1)C2c1cc(OC)c(OC)c(OC)c1 (stereo not given),13.1%
13,CCC(=O)N1C/C(=C/c2ccc(OC)cc2)C(=O)/C(=C/c2ccc(OC)cc2)C1,32%
14,CS(=O)(=O)Nc1ccc(Nc2c3ccccc3nc3cc(N)ccc23)cc1,11%
15,CSc1cc(SC)ncn1,105%
16,Cc1cc(=O)[nH]c(N/N=C/c2ccccc2O)n1,33.1%
17,O=C1/C(=C\c2ccc(Br)cc2)CN(C(=O)c2ccccc2F)C/C1=C\c1ccc(Br)cc1,2.51% (active)
18,O=c1c2ccccc2nc(SCCN2CCCCC2)n1CCc1ccccc1,87.9%
19,COc1cc(/C=C/C(=O)c2ccc(Cl)cc2)ccc1OS(=O)(=O)c1ccc(C)cc1,99.9%
20,CC(C)=CCc1ccc(O)c(=O)cc1C(C)C,9.13% (active)

row,SMILES,growth
1,CCN1CCC2(CC1)OC(c1ccccc1)C(c1ccccc1)O2 (stereo not given),105%
2,CC/C(=C(/c1ccc(OCCN(C)C)cc1)c1ccc(OC(=O)CCCCC(=O)c2c(C)[nH]c(/C=C3\N=C(c4ccc[nH]4)C=C3OC)c2C)cc1)c1ccccc1,52.4%
3,O=C(O)c1ccc(P(=O)(O)O)c([N+](=O)[O-])c1,93%
4,COc1ccc(-c2nc3ncccn3c2-c2nnc(-c3ccsc3C)o2)cc1,78.8%
5,Clc1ccc(-c2cn(-c3ccccc3)c(-c3ccccc3)n2)c(Cl)c1,-8.47% (active)
6,COc1cc(-c2cc(C(=O)N3CCN(C(=O)c4ccccc4NCc4ccco4)CC3)nc3cc(-c4ccccc4)nn23)cc(OC)c1OC,24.6%
7,COc1ccc(-n2c(SCc3cc(OC)c(OC)c(OC)c3)nc3ccc(C)cc3c2=O)cc1,51%
8,Cc1cc2ccccc2nc1-c1ccccc1F,92.4%
9,O=[N+]([O-])c1cccc(N=Cc2ccc3c(c2)OCO3)c1,101%
10,O=C1/C(=C/c2ccc([N+](=O)[O-])s2)Oc2ccccc21,-22.2% (active)
11,CCCCOc1ccc(NC(=O)Nc2nnc(C)s2)cc1,41.4%
12,COc1ccc(-c2nc3ccccn3c2-c2nnc(-c3cc(OC)c(OC)c(OC)c3)o2)cc1,60.9%
13,Cc1ccc(-c2nc(/C=C3/C(=O)N(C)c4ccc(F)cc43)c3ccccn23)cc1,94.1%
14,COc1cc(Cl)cc(-c2nn(-c3cccc(NC(=O)c4ccc(N5CCOCC5)c(C(F)(F)F)c4)c3)cc2-c2ccncc2)c1,45.5%
15,O=C1C(=O)c2ccccc2C(O)=C1CCCc1ccc(C2CCCCCC2)cc1,22.7%
16,CN(C)C(=S)N/N=C\C=N/NC(=S)N(C)C,40.1%
17,CCN(CC)CCSCCN(CC)CC,103%
18,CC(=O)/C(=C/c1ccccc1)C(=O)CC(C)C,97%
19,N#CCCN1C/C(=C/c2ccc(Cl)cc2)C(=O)/C(=C/c2ccc(Cl)cc2)C1,-35.9% (active)
20,CC1(C)Cc2c(sc3ncn4nc(-c5ccc(O)cc5)nc4c23)CO1,63%
